The results in this text go back to the supplement of paper PMC4166925.

± gives the standard deviation of the averaged measurements. In all, about 33,000 sequences were measured (“E-score (dimensionless, -0.5 to 0.5)”: median about -0.049, highest 2% from about 0.37 on). The sample as a whole holds a higher share of the highest values than the screen did.

This assay concerns T1, PmTbr T-box DNA-binding domain (GST fusion).
T1 sequence: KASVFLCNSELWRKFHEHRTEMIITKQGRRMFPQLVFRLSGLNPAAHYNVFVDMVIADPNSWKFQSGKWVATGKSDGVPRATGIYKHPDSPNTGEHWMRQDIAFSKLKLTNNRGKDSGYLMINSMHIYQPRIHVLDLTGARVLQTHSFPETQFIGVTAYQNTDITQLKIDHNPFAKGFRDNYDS
As to the kind of experiment: PBM E-score of 8-mer (E-score (dimensionless, -0.5 to 0.5)); Tbr is Tbrain of the sea star Patiria miniata (Pm) or the sea urchin Strongylocentrotus purpuratus (Sp); higher = stronger binding preference. The note with it: the construct has about 5 more residues each side. In short, it runs like this: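 Universal Agilent oligonucleotide arrays, made double-stranded by primer extension, were incubated with 200 nM GST-fused Tbr T-box DNA-binding domain in PBS (pH 7.5). The protein was expressed in BL21 E. coli at 20 °C and purified by glutathione affinity chromatography. After scanning and quantification, the Universal PBM Analysis Suite assigned an enrichment E-score to each ungapped 8-mer, averaged over duplicate arrays.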
GTGTGTCA: the “PBM E-score of 8-mer” value is 0.348 ± 0.02.

Regarding ATGGGCTC, the “PBM E-score of 8-mer” value was -0.154 ± 0.16.

As to ATGTCACA, the “PBM E-score of 8-mer” value was 0.375 ± 0.013.

Consider ACTCAAAT, for which the “PBM E-score of 8-mer” value was found to be -0.125 ± 0.039.

Turning to GTGTTAGA, the “PBM E-score of 8-mer” value was found to be 0.419 ± 0.0094.

As for GTCACCGA, the “PBM E-score of 8-mer” value was 0.127 ± 0.041.

For the sequence CTTGTAGC, the “PBM E-score of 8-mer” value came to 0.0941 ± 0.012.

ACTGTGAT: the “PBM E-score of 8-mer” value is 0.152 ± 0.046.

In the case of GTAGGAAA, the “PBM E-score of 8-mer” value is -0.0915 ± 0.041.

Turning to GTGTGTGA, the “PBM E-score of 8-mer” value is 0.41536 ± 0.00023.

In the case of ACAGTAAC, the “PBM E-score of 8-mer” value was 0.186 ± 0.054.

As to CATTCACA, the “PBM E-score of 8-mer” value worked out at 0.385 ± 0.0049.

Take GCCTCTTA: the “PBM E-score of 8-mer” value turned out to be -0.0658 ± 0.019.

ATCGCACA: the “PBM E-score of 8-mer” value was determined as 0.3241 ± 0.00047.

For the sequence GAACTGGA, the “PBM E-score of 8-mer” value turned out to be -0.175 ± 0.037.

For the sequence ATAGGCAT, the “PBM E-score of 8-mer” value stood at -0.337 ± 0.021.

Turning to ATCACACA, the “PBM E-score of 8-mer” value amounted to 0.418 ± 0.01.

In the case of AGCAGGTC, the “PBM E-score of 8-mer” value was found to be 0.0259 ± 0.014.

For AAACGGCA, the “PBM E-score of 8-mer” value is 0.0707 ± 0.068.

GAAATAGA: the “PBM E-score of 8-mer” value came out at -0.125 ± 0.036.

Take ACTCAGCA: the “PBM E-score of 8-mer” value is -0.151 ± 0.053.

Turning to CTCCATTC, the “PBM E-score of 8-mer” value is -0.243 ± 0.042.

On to CAGTGTGA, for which the “PBM E-score of 8-mer” value was 0.3958 ± 0.0034.

In the case of ATCTGTGA, the “PBM E-score of 8-mer” value turned out to be 0.282 ± 0.0073.

On to AAATTCTT, for which the “PBM E-score of 8-mer” value was -0.155 ± 0.029.

In the case of CAAATTCG, the “PBM E-score of 8-mer” value was found to be 0.0471 ± 0.029.

Turning to GGTGACAC, the “PBM E-score of 8-mer” value is 0.4691 ± 0.0035.

On to ACACGTCT, for which the “PBM E-score of 8-mer” value amounted to 0.355 ± 0.021.

Take GCGTGTCA: the “PBM E-score of 8-mer” value is 0.276 ± 0.034.

As for AGGTACCA, the “PBM E-score of 8-mer” value came out at -0.0398 ± 0.018.

Consider ATCGCGAA, for which the “PBM E-score of 8-mer” value was 0.335 ± 0.046.

Regarding CACCTAGC, the “PBM E-score of 8-mer” value was 0.418 ± 0.0047.

For TTGTGAAA, the “PBM E-score of 8-mer” value was 0.344 ± 0.027.

Turning to TCGAAGCA, the “PBM E-score of 8-mer” value turned out to be -0.141 ± 0.0046.

Turning to ACCGCAGA, the “PBM E-score of 8-mer” value is -0.332 ± 0.019.

Regarding CCATACTC, the “PBM E-score of 8-mer” value is 0.0602 ± 0.026.

For the sequence AATGTCAA, the “PBM E-score of 8-mer” value was 0.0345 ± 0.052.

With AGTGTGAT, the “PBM E-score of 8-mer” value was found to be 0.463 ± 0.0063.

ATCCCCAA: the “PBM E-score of 8-mer” value worked out at -0.227 ± 0.063.

Regarding ATCACCCC, the “PBM E-score of 8-mer” value was 0.289 ± 0.028.

As for AGACCACT, the “PBM E-score of 8-mer” value amounted to -0.234 ± 0.093.

As to AGGATCAT, the “PBM E-score of 8-mer” value is -0.151 ± 0.0099.

For the sequence AGTGCCAG, the “PBM E-score of 8-mer” value was 0.2664 ± 0.0016.

In the case of CTCATCAC, the “PBM E-score of 8-mer” value was 0.249 ± 0.0053.

Take CACTAGGG: the “PBM E-score of 8-mer” value is -0.15 ± 0.031.

In the case of AGCTTAGC, the “PBM E-score of 8-mer” value is -0.0359 ± 0.0015.

On to CCCATCCG, for which the “PBM E-score of 8-mer” value is -0.108 ± 0.058.

As for ATGGTGCC, the “PBM E-score of 8-mer” value was found to be 0.193 ± 0.051.

On to TGTGTGAA, for which the “PBM E-score of 8-mer” value came out at 0.4728 ± 0.0017.

With CGGGGTTA, the “PBM E-score of 8-mer” value was -0.195 ± 0.071.

Turning to AGCAACAA, the “PBM E-score of 8-mer” value is 0.0934 ± 0.021.

As to CCGTGTGA, the “PBM E-score of 8-mer” value was determined as 0.335 ± 0.015.

Turning to AGTGTTTG, the “PBM E-score of 8-mer” value was determined as 0.275 ± 0.036.

ACACGTCA: the “PBM E-score of 8-mer” value was determined as 0.361 ± 0.0048.

ATCACGCG: the “PBM E-score of 8-mer” value was 0.334 ± 0.023.

Consider ATTCCTCG, for which the “PBM E-score of 8-mer” value was -0.0674 ± 0.053.

GATAACCC: the “PBM E-score of 8-mer” value came to 0.0272 ± 0.031.

On to CTTCACAA, for which the “PBM E-score of 8-mer” value was found to be 0.225 ± 0.058.

For AAGTGTCC, the “PBM E-score of 8-mer” value is 0.281 ± 0.011.

Consider CTGTTAGA, for which the “PBM E-score of 8-mer” value was determined as 0.118 ± 0.0087.

Take CCCACATA: the “PBM E-score of 8-mer” value worked out at -0.214 ± 0.08.

Regarding GGGGGGCA, the “PBM E-score of 8-mer” value was -0.327 ± 0.0093.

AGGTGCCA: the “PBM E-score of 8-mer” value amounted to 0.4761 ± 0.0036.

With AAGTGTCA, the “PBM E-score of 8-mer” value is 0.4726 ± 0.0035.

Turning to ATCAGAAT, the “PBM E-score of 8-mer” value is -0.106 ± 0.065.

Consider CTGTTCTC, for which the “PBM E-score of 8-mer” value amounted to 0.0542 ± 0.017.

Take GCAAAGGA: the “PBM E-score of 8-mer” value was -0.229 ± 0.021.

Regarding CTGCGACA, the “PBM E-score of 8-mer” value was 0.172 ± 0.015.

As to GGTTCATA, the “PBM E-score of 8-mer” value came to 0.0267 ± 0.028.

In the case of AGGCGTTG, the “PBM E-score of 8-mer” value was 0.369 ± 0.0053.

For the sequence TCACCTAA, the “PBM E-score of 8-mer” value was 0.383 ± 0.0065.

Turning to ATGTCATA, the “PBM E-score of 8-mer” value was found to be -0.187 ± 0.0068.

In the case of GCGAGAAC, the “PBM E-score of 8-mer” value turned out to be 0.375 ± 0.01.

Consider AATAGGTA, for which the “PBM E-score of 8-mer” value worked out at -0.0644 ± 0.018.

GCCGACAA: the “PBM E-score of 8-mer” value is 0.116 ± 0.04.

Take GACACGTC: the “PBM E-score of 8-mer” value amounted to 0.373 ± 0.021.

Regarding AAGCGTGA, the “PBM E-score of 8-mer” value stood at 0.401 ± 0.018.

Consider AGCGTTCG, for which the “PBM E-score of 8-mer” value amounted to 0.214 ± 0.068.

For AATCGCTG, the “PBM E-score of 8-mer” value was determined as -0.0604 ± 0.024.

As to GGTGCAAA, the “PBM E-score of 8-mer” value came out at 0.393 ± 0.0071.

Take AGAAGGTG: the “PBM E-score of 8-mer” value amounted to 0.403 ± 0.0068.

On to ATGCGAGA, for which the “PBM E-score of 8-mer” value was 0.144 ± 0.02.

As to GTTGATCA, the “PBM E-score of 8-mer” value stood at 0.0616 ± 0.0014.

Consider TGGCTACA, for which the “PBM E-score of 8-mer” value turned out to be -0.117 ± 0.0015.

As to AGCCCCGC, the “PBM E-score of 8-mer” value was -0.0835 ± 0.072.

As for ATTCACAA, the “PBM E-score of 8-mer” value is 0.247 ± 0.024.

On to CATAGCAC, for which the “PBM E-score of 8-mer” value is 0.306 ± 0.029.

With ATGTGAAA, the “PBM E-score of 8-mer” value worked out at 0.287 ± 0.019.

For the sequence GGGGCTGA, the “PBM E-score of 8-mer” value was -0.1789 ± 0.00037.
